One may read the inhibition as the relative decrease from the control value, in per cent.

Results on 62 compounds are retold here after PubChem BioAssay AID2216 (Broad Institute, 2009).

Screen size: about 300,000 compounds; about 3,300 (1.1%) were called active. Another 6% or so got no clear call; they are omitted. For the sample, actives were picked, then their nearest neighbours and some compounds at random. Unmarked numbers belong to inactive results.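 Rule for the calls: active = more than half of the replicate wells show a fall in the fluorescence ratio signal beyond about 16% (limit read from the data, passing the limit was not always enough); inconclusive = exactly half of the replicate wells pass the set limit; inactive = fewer than half of replicates pass the limit.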

The test has as its system Ran GTPase (GTP-bound) - importin-beta complex. Nature of the test: inhibitors of RanGTP-importin-beta interaction, primary screen, biochemical, FRET, CFP-Ran, YFP-importin-beta, homogeneous (AID 2216).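 Note: 0% = DMSO wells and 100% = Ran loaded with GDP instead of GTP.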 As to conditions: cell-free CFP-Ran/YFP-importin-beta FRET ratio; active compounds read high; concentration not given here.
As to `CCC1CCC/C1=N\NC(=O)c1ccc(Cl)cc1` (configuration not stated), the inhibition was -0.716%.

As to `CCCCCCc1ccc(O)cc1O`, the inhibition was -0.89%.

`O=C(NCCS(=O)(=O)NCc1ccc(Cl)cc1)c1ccccc1`: the inhibition is 5.39%.

`Cc1cccc(N2CCN(C(=O)CCS(=O)(=O)c3ccc4c(c3)NC(=O)C(C)S4)CC2)c1C` (configuration not stated): the inhibition was 1.94%.

With `COc1ccc(C2/C(=C(/O)c3ccc(OC(C)C)cc3)C(=O)C(=O)N2CCCN2CCOCC2)cc1` (configuration not stated), the inhibition was -1.52%.

Regarding `Cn1c(-c2ccc(C(=O)c3ccccc3)s2)nc2ccccc21`, the inhibition is 21.5% (active).

As to `Cc1cc(-c2nnc(SCC(=O)Nc3ccc(S(N)(=O)=O)cc3)n2N)n[nH]1`, the inhibition was 0.809%.

Consider `COc1ccc(NC(=O)CN(C)C(=O)c2cc(-c3ccc(C)o3)nc3ccccc23)cc1`, for which the inhibition is 3.47%.

Take `CCOc1ccc(NC(=O)CN(C)C(=O)COc2cccc(CC)c2)cc1OCC`: the inhibition is -1.27%.

Regarding `O=C(/C=C/c1ccc([N+](=O)[O-])o1)NNC(=O)c1ccc(F)cc1`, the inhibition was -0.948%.

As to `COc1cccc(/C=C/C(=O)OCC(=O)N2CCCc3ccccc32)c1`, the inhibition was 3.35%.

As to `O=C(CSc1ccc(-c2ccc(-n3cccn3)cc2)nn1)Nc1ccc([N+](=O)[O-])cc1`, the inhibition was -0.399%.

Regarding `COC(=O)c1sc(NC(=O)c2ccc(OC)cc2OC)nc1C`, the inhibition is -3.52%.

For `CC(=O)N1CCc2cc(S(=O)(=O)NC3CCCCC3)ccc21`, the inhibition was 2.08%.

Turning to `COCCCn1c(SCC(=O)Nc2oc(C)c3c(C)n[nH]c(=O)c23)nc2sc3c(c2c1=O)CCC3`, the inhibition was -0.217%.

With `Cc1cc(C)c(-c2c(O)c3ccccc3n(C)c2=O)c(C)c1`, the inhibition is -1.11%.

For `COc1cccc(NC(C)=[N+](C)CCNS(=O)(=O)c2ccc(Cl)cc2)c1`, the inhibition is -6.06%.

Take `Cc1nc(Nc2ccc(S(=O)(=O)N3CCCC3)cc2)c2nnn(Cc3ccccc3)c2n1`: the inhibition is 5.61%.

For `CCC(=O)OCCNc1nc(-c2ccccc2)nc2ccccc12`, the inhibition is -0.305%.

Regarding `CCN(CC)c1ccc2oc(=O)c(C)nc2c1`, the inhibition is -87.9%.

As for `CCOc1ccc2nc(N3CCCN(C(=O)Nc4ccccc4C)CC3)c(C#N)cc2c1`, the inhibition is 119% (active).

Take `Cc1ccc(C(=O)Nc2cccc3ncccc23)cc1[N+](=O)[O-]`: the inhibition was -5.75%.

Consider `CC(C)(C)c1ccc(C(=O)NCCC(=O)NCc2ccco2)cc1`, for which the inhibition is 1.67%.

Turning to `O=C(Nc1ccc2sc3ccccc3c(=O)c2c1)c1ccccc1Cl`, the inhibition was 97.7% (active).

`CCN(CC)CCN1C(=O)C(=O)/C(=C(/O)c2ccc(OC)c(OC)c2)C1c1ccccn1` (configuration not stated): the inhibition was 33.8% (active).

As for `CCS(=O)(=O)c1ccc(-c2cccc(NC(=O)c3ccc(Br)o3)c2)nn1`, the inhibition was 2.1%.

`Cn1c(=O)c(Sc2ccc(Cl)cc2)c(O)c2ccccc21`: the inhibition is -0.611%.

With `Cc1cc(NCc2ccco2)n2c(nc3ccccc32)c1C#N`, the inhibition was 102% (active).

For the compound `COc1ccc(C(=O)Nc2cccc(NC(=O)c3ccc(OC)cc3OC)n2)c(OC)c1`, the inhibition is 3.03%.

As to `COc1ccc(C(=O)N/N=c2\oc3ccccc3cc2C(N)=O)cc1`, the inhibition is 4.55%.

As to `CC(OC(=O)CNC(=O)c1ccco1)C(=O)Nc1ccc(Cl)cn1` (configuration not stated), the inhibition is 0.318%.

Turning to `COCC1CCN(C(=O)c2ccc3oc(Cc4ccccc4)nc3c2)C1` (configuration not stated), the inhibition is 1.03%.

On to `O=C(Cc1nc2ccccc2[nH]c1=O)c1ccc(Cl)cc1`, for which the inhibition is 39% (active).

As to `CN(C)CCCNC(=O)c1ccc2[nH]c3ccccc3c2c1`, the inhibition is -2.02%.

Take `CCN(CC)C(=O)CCC(=O)Nc1ccc(C(=O)OC)cc1`: the inhibition was -3.39%.

Regarding `CCCC[C@@H]1CN=C(N)N1CCCC`, the inhibition is 5.62%.

For the compound `CCCN1CC=C2C(C#N)=C(N)C(C#N)(C#N)C(c3cc(OC)ccc3OC)C2C1` (configuration not stated), the inhibition is 36.6% (active).

In the case of `COc1ccc(-n2cnc3cc(NCc4ccco4)ccc32)cc1`, the inhibition is 23% (active).

With `CCCCn1c(N)c(N(CC)C(=O)c2ccc(N(C)S(=O)(=O)c3ccc(C)cc3)cc2)c(=O)[nH]c1=O`, the inhibition is -4.28%.

Turning to `CCOC(=O)C1(Cc2cccc(OC)c2)CCN(C(C)CC(C)(C)O)CC1` (configuration not stated), the inhibition is 2.47%.

Take `COC(=O)C1=C(C)N(C)C(=S)NC1c1ccccc1` (configuration not stated): the inhibition was 4.45%.

In the case of `Cc1ccc(CCNC(=O)c2ccc3nc4ccccc4c(=O)n3c2)cc1`, the inhibition is 8.55%.

Take `COc1ccc(-n2nnnc2CNC(=O)c2ccc3ccccc3c2)cc1`: the inhibition is 3.81%.

For the compound `Nc1ccccc1/C=N\N=C/c1ccccc1N`, the inhibition is 1.49%.

For the compound `CC(OC(=O)CNC(=O)c1ccc(Cl)c([N+](=O)[O-])c1)C(=O)NCc1ccco1` (configuration not stated), the inhibition is 5.87%.

Turning to `COc1ccc(CNS(=O)(=O)c2cc3c4c(c2)CCN4C(=O)CC3)cc1`, the inhibition is -2.98%.

With `CCOc1ccc(CCNC(=O)COC(=O)C2CCN(c3ccc(C(F)(F)F)cn3)CC2)cc1OCC`, the inhibition is 0.153%.

For the compound `O=C(COC(=O)c1ncc(Cl)c(Cl)c1Cl)NNC(=O)c1ccccc1`, the inhibition is 7.08%.

Turning to `COCc1[nH]nc2c1C(C1C=CCCC1)C(C#N)=C(N)O2` (configuration not stated), the inhibition is -7.86%.

Turning to `COC(=O)c1ccc(C(=O)Nc2cc(Cl)ccc2Cl)cc1NC(=O)c1ccccc1C`, the inhibition was 2.78%.

On to `CC(=O)Nc1ccc(C(=O)/C=C/c2ccc[nH]2)cc1`, for which the inhibition was 16.6% (active).

As for `Cc1nn(CC(=O)Nc2ccc(F)cc2)c(=O)c2ccccc12`, the inhibition is 0.000866%.

As for `Cc1nc2ccccc2c2oc(C(=O)NCCCN3CCC(C)CC3)cc12`, the inhibition is 34.1% (active).

With `COc1cnn(-c2ccc([N+](=O)[O-])cc2)c(=O)c1Cl`, the inhibition was 9.19%.

In the case of `CNC(=O)c1cc2c(ccc3ccccc32)oc1=N`, the inhibition was 35.7% (active).

In the case of `Cc1nc(-c2ccccc2)sc1C1(C)CC(c2cccnc2)=NO1` (configuration not stated), the inhibition was 4.13%.

On to `COc1ccc(NC(=O)CSc2nnc(Cc3ccccc3)c(=O)n2N)cc1`, for which the inhibition is -2%.

As for `COc1cc(C(=O)NCC(=O)N2CC=C(c3ccccc3)CC2)cc(OC)c1OC`, the inhibition was 0.563%.

Regarding `Cc1ccc(N2CCN(c3ccc(C)cc3)C2c2ccccn2)cc1`, the inhibition was 20.1% (active).

Take `CC(C)N1CCc2c(sc(NC(=O)Cc3ccccc3)c2C#N)C1`: the inhibition is 156% (active).

With `CCOC(=O)c1cc(NC(=O)c2cccnc2)ccn1`, the inhibition is -2.83%.

For the compound `COc1cccc(C(=O)c2cc3ccc(O)cc3oc2=O)c1`, the inhibition was 26.4% (active).
